# In PubChem BioAssay AID2283260 (EPA ToxCast):
# Records with an inconclusive call do not appear. Calls of active or inactive are those of the source. The calls were made as follows: active = hit-call score of the fitted dose curve at least 0.9, where 1 is the maximum; inconclusive = response in the unintended direction; inactive = score below 0.9.
# Target: human Complement Component 5, Anaphylatoxin Receptor (C5a), C5AR1 (gene 728) (UniProt P21730)
# Test: NVS_GPCR_hC5a: NovaScreen (NVS) G Protein-Coupled Receptor Assay for human Complement Component 5, Anaphylatoxin Receptor (C5a)
# Description: NVS_GPCR_hC5a is a biochemical, single-readout assay that uses extracted gene-proteins from U937 in a cell-free assay. Measurements were taken 2 hours after chemical dosing in a 96-well plate.NVS_GPCR_hC5a is one of one assay component(s) measured or calculated from the NVS_GPCR_hC5a assay. It is designed to make measurements of radioligand binding, a form of binding reporter, as detected with scintillation counting signals by Filter-based radiodetection technology.Data from the assay component NVS_GPCR_hC5a was analyzed into 1 assay endpoint. This assay endpoint, NVS_GPCR_hC5a, was analyzed in the positive analysis fitting direction relative to DMSO as the negative control and baseline of activity. Using a type of binding reporter, loss-of-signal activity can be used to understand changes in the binding as they relate to the gene C5AR1. Furthermore, this assay endpoint can be referred to as a primary readout, because the performed assay has only produced 1 assay endpoint. To generalize the intended target to other relatable targets, this assay endpoint is annotated to the gpcr intended target family, where the subfamily is rhodopsin-like receptor.
# Binding assays used specific radioligands (tritiated, iodinated) with non-radioactive competitive displacement ligands in agonist or antagonist protocols (as indicated) and various reference compounds and inhibitors to titrate specific binding to receptors and transporters. Most enzyme assays (CYPs, kinases, phosphatases, proteases, HDACs) used recombinant protein and specific substrates (fluorescence mostly, some colorimetric and radioactive) and inhibitors, followed by a biochemical separation of substrate and product. All assays for the biochemical HTS were initially run in duplicate at a single concentration (10 uM for CYP450 assays and 25 uM for all others). Assay-chemical combinations meeting a pre-defined threshold (e.g., 30% inhibition and other criteria defined below) were then run in singleton concentration-response format with maximum concentration of 20 uM for CYPs and 50 uM for all others. Each assay was run with positive and negative controls, and concurrent controls on every plate. The follow-up (secondary) screen tested active chemical-pairs in concentration series, as well as a few additional assays not tested in the primary screen, some selected negative inactives, and several cases re-run in the concentration series for confirmatory purposes.
# human Complement Component 5, Anaphylatoxin Receptor (C5a), C5AR1 (gene 728), sequence (P21730 whole entry, looked up): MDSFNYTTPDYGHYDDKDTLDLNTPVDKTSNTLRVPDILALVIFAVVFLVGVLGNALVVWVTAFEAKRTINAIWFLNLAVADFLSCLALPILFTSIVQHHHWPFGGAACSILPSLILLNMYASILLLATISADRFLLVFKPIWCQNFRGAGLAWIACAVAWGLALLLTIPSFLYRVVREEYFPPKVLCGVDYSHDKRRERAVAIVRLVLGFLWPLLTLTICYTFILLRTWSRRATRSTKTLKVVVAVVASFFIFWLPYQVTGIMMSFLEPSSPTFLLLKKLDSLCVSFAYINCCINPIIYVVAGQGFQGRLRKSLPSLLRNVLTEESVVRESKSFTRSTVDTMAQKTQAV
SMILES,outcome,AC50
CCCCCCCCCC,inactive,
[Cl-].[Cl-].[Hg+2],,25 µM (active)
C#CCOS(=O)OC1CCCCC1Oc1ccc(C(C)(C)C)cc1 (centres undefined),inactive,
C=CCc1cc(S(=O)(=O)c2ccc(O)c(CC=C)c2)ccc1O,inactive,
COC(=O)c1c(C(F)F)nc(C(F)(F)F)c(C2=NCCS2)c1CC(C)C,inactive,
Oc1ccc(C(c2ccc(O)cc2)C(Cl)(Cl)Cl)cc1,inactive,
CCOC(=O)NCCOc1ccc(Oc2ccccc2)cc1,inactive,
CC1(C)C(C=C(Cl)Cl)C1C(=O)OC(C#N)c1cccc(Oc2ccccc2)c1 (centres undefined),inactive,
CCC(C)(C)C(=O)OC1=C(c2ccc(Cl)cc2Cl)C(=O)OC12CCCCC2,inactive,
COc1cc(OC)nc(NC(=O)NS(=O)(=O)c2ncccc2OCC(F)(F)F)n1,inactive,
COc1ccc(C(c2ccc(OC)cc2)C(Cl)(Cl)Cl)cc1,inactive,
CCCCCCCCCC[N+](C)(C)CCCCCCCCCC,,42.3 µM (active)
CCC[CH2][Sn]([Cl])([CH2]CCC)[CH2]CCC,inactive,
CCOC(=O)O[C@H](C)OC(=O)c1ccc2c(c1)cc(C(=O)NC1CCN(C(C)C)CC1)n2Cc1cc(-c2ccc(Cl)s2)on1,,39.6 µM (active)
